MOR-DOR inv ag = inverse agonists of MOR-DOR heterodimerization, primary screen, cell-based, luminescence | Mu-type opioid receptor (Homo sapiens) + Delta-type opioid receptor (Homo sapiens), … | cell-based MOR-DOR heterodimer luminescence, inverse agonism | inhibition, % at 9.3 µM | 340,000 tested, 0.21% active; in the data active means inhibition above about 22%, passing the limit was not always enough;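 further: 0% = cells with DMSO and 100% = wells without cells with DMSO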
m5-HT2A agonist = mouse Htr2a agonists via beta-arrestin recruitment, primary screen, cell-based, luminescence; 5-hydroxytryptamine receptor 2A (Mus musculus), P35363; CHO-K1 mHTR2A beta-arrestin complementation; percent of 30 µM serotonin response; activation, % at 7.6 µM; 360,000 tested, 0.66% active; AID 624169, 2012;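 active means activation above a run cutoff, the mean activation of all tested compounds plus 3 SD, cut at about 14% in these data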;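 further: 0% = plate median of compound wells and 100% = 30 µM serotonin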
Target sequence (P35363 whole entry, looked up): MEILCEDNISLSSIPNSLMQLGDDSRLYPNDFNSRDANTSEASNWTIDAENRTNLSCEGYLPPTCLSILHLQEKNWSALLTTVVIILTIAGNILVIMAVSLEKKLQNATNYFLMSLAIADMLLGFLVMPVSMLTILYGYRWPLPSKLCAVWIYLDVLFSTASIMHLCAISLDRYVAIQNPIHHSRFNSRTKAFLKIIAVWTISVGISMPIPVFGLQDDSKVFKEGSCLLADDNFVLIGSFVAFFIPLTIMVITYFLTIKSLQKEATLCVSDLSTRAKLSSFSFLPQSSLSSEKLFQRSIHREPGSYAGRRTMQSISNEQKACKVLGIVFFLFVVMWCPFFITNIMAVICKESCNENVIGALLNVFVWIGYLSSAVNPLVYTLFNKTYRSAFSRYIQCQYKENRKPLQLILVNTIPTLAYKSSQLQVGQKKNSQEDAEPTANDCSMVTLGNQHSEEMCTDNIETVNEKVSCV
HTR5A inv ctr = HTR5A inverse agonists in luminescence cell assay, primary screen, counter-screen for OPRM1-OPRD1 heterodimer inverse agonist project, full-deck HTS; HTR5A cell line, inverse agonism; inhibition, % at 9.3 µM; 5-hydroxytryptamine receptor 5A (Homo sapiens), P47898; 340,000 tested, 0.083% active; in the data active means inhibition mostly above about 23%, no sharp cut-off; inactive means mostly below about 18%;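 further: 0% = cells with DMSO and 100% = no-cell wells with DMSO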
MOR-DOR ag = agonists of OPRM1-OPRD1 heterodimerization, primary screen, cell-based, luminescence | Mu-type opioid receptor (Homo sapiens) + Delta-type opioid receptor (Homo sapiens), … | activation, % at 9.3 µM | cells | 340,000 tested, 0.3% active;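 further: 0% = vehicle-treated cells and 100% = reference agonist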
HTR5A ag = HTR5A agonists in luminescence cell assay, primary screen, counter-screen for OPRM1-OPRD1 heterodimer agonist project, full-deck HTS | 5-hydroxytryptamine receptor 5A (Homo sapiens), P47898 | cell-based | activation, % at 9.3 µM | 340,000 tested, 0.61% active | AID 504692, 2011; in the data active means activation mostly above about 9.5%, no sharp cut-off; inactive means mostly below about 7.6%;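 further: 0% = cells with vehicle only and 100% = reference agonist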
OPRM1-D1 ag cf = agonists of MOR-DOR heterodimerization, confirmation, cell-based, luminescence; 830 tested, 45% active; cells, luminescence complementation; AID 504904, 2011; shares compounds with MOR-DOR ag; activation, % at 9.3 µM;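 further: 0% = vehicle-treated cells and 100% = reference agonist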
HTR5A ag counter = HTR5A agonists in cells, counter-screen for OPRM1-OPRD1 heterodimer agonist project, cell-based, luminescence; shares compounds with MOR-DOR ag; HTR5A agonist counterscreen; activation, % at 9.3 µM; 830 tested, 8% active; AID 504905, 2011; in the data active means activation above about 17%;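 further: 0% = vehicle-treated cells and 100% = reference agonist response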
Numbers without * were called inactive; i = inactive; · = no result shown. Only some compounds are listed: those with a hit (about 1.6% of all), similar ones and a draw of the others. Unless noted, no stated cut-off is given here; in the data, active means activation above about 18%; inactive means the rest.

SMILES	MOR-DOR inv ag	m5-HT2A agonist	HTR5A inv ctr	MOR-DOR ag	HTR5A ag	OPRM1-D1 ag cf	HTR5A ag counter
C#Cc1ccc([C@H]2C=C(C(=O)O)O[C@@H](OCCCCO)C2)cc1	8	-3	-14	-1	5	·	·
O=C(Nc1cc(Sc2ccccn2)cc([N+](=O)[O-])c1)c1ccc([N+](=O)[O-])cc1	-147	-3	-13	32*	14*	1	35*
COc1ccc(-n2c3c(cc(C(=O)NNc4ccccc4)c2=O)C(=O)CC(C)(C)C3)cc1	i	1	4	129*	-2	0	3
O=C(OCC(=O)c1ccc(Cl)s1)c1cnccn1	23	1	-4	-4	2	·	·
CCOC(=O)N1CCc2c(sc3nc4n(c(=O)c23)N=C(c2ccc(OC)cc2)CS4)C1	-132	1	23	26*	-1	4	2
COCCN(CCOC)C(=O)CSc1ccc(S(=O)(=O)N2CCN(C)CC2)cn1	-138	-2	5	32*	-2	0	2
C=CCNc1nc2c(c(=O)[nH]c(=O)n2C)n1Cc1cccc(C)c1	-3	2	1	1	0	·	·
Cn1c(=O)c2c(nc(Oc3ccccc3Cl)n2C)n(C)c1=O	5	3	0	-1	0	·	·
CCn1c(=O)c(C(=O)NCc2cccnc2)c(O)c2ccccc21	-111	-1	2	19*	-1	29*	0
O=S(=O)(c1cnc(Cl)c(Cl)c1)N1CCCc2ccccc21	-33	0	-9	7	4	·	·
Cc1ccc(CSCc2nc3ccccc3[nH]2)cc1	7	-2	-2	-1	1	·	·
Cc1ccc(/C([O-])=C(/C(=S)Nc2ccc(SC(F)F)cc2)[n+]2ccccc2)cc1[N+](=O)[O-]	-118	2	-19	24*	-3	0	7
CCOC(=O)c1ccc(Nc2ncnc3nc[nH]c23)cc1	3	-4	-20	0	5	·	·
Cc1ccc(-n2cc(CNC(C)c3cnn(C)c3C)c(-c3ccc(F)cc3)n2)cc1 (stereo not drawn)	i	-3	-24	222*	8	34*	11
Cc1ccc(C(=O)C2C(c3ccc(-c4ccccc4[N+](=O)[O-])o3)NC(=O)NC2(O)C(F)(F)F)cc1 (stereo not drawn)	-114	-2	0	21*	2	4	5
COC1=CC(=O)c2c(ccc3ncnc(N)c23)C1=O	-180	-2	-12	41*	3	1	1
CN1CCc2c(sc3c2c(=O)n(-c2ccccc2)c2n[nH]c(=S)n32)C1	9	0	4	-2	-1	·	·
Cc1cc(=O)oc2cc(NC(=O)C3COc4ccccc4O3)ccc12 (stereo not drawn)	-122	3	-1	20*	1	39*	14
CN(C)CCCN(C(=O)c1ccc(S(=O)(=O)N(C)C2CCCCC2)cc1)c1nc2ccc(F)cc2s1	i	-7	13	327*	4	121*	2
CCOC(=O)C1(CCCc2ccccc2)CCN(Cc2cnn(C)c2)CC1	i	-6	9	98*	-3	115*	-2
CC(=O)c1cc2c(cc1NC(=O)CN1Cc3ccccc3C1=O)OCO2	6	-1	-26	-1	6	·	·
Cc1ccc2c(c1)N(CC(=O)NCCCN1CC(C)CC(C)C1)C(=O)c1cccnc1O2 (stereo not drawn)	0	0	-1	0	0	·	·
CN(C)S(=O)(=O)c1ccc(C(=O)OCC(=O)NCc2ccco2)cc1	11	-1	13	-2	-5	·	·
COc1cccc(-c2nnc(NC(=O)c3ccc(Cl)s3)o2)c1	-117	-3	-31	20*	11	2	-1
O=C(NNC(=O)c1ccccc1-c1ccccc1C(=O)O)c1ccccc1	7	3	5	-1	-2	·	·
SMILES	MOR-DOR inv ag	m5-HT2A agonist	HTR5A inv ctr	MOR-DOR ag	HTR5A ag	OPRM1-D1 ag cf	HTR5A ag counter
COC(=O)c1ccc(/C=N\NC(=O)c2c(C)nc3ccc(Cl)cn23)cc1	11	1	-5	-2	1	·	·
CCOC(=O)c1c(C)[nH]c(O)c1C=Nc1ccc(Cl)cc1	-236	0	8	39*	-3	13	2
COc1ccc(/C=N/Nc2cc(C)nc3ccccc23)cc1	-40	-3	-26	8	7	·	·
Cc1ccc(C)c(N2CCN(S(=O)(=O)c3ccc(-c4ccc(=O)[nH]n4)o3)CC2)c1	-108	-2	-1	20*	5	16	3
CCCN(CC(=O)Nc1ccccc1C)C(=O)c1nn(CC)c(=O)c2ccccc12	4	1	-18	-1	2	·	·
O=C(NCCC1=CCCCC1)C1CCC(CNc2nc(=S)[nH]c3ccccc23)CC1 (stereo not drawn)	-16	-2	-12	3	4	·	·
CN(C)C(CNC(=O)c1cccc(S(=O)(=O)Nc2ccc(SC(F)F)cc2)c1)c1ccccc1 (stereo not drawn)	-150	-13	1	38*	-2	5	1
O=C(CCS(=O)(=O)c1ccccc1)NCCS(=O)(=O)c1ccccc1	14	0	5	-3	-2	·	·
OCC[C@H]1C[C@@H](O)[C@H](O)[C@@]2(CCCCO2)O1	-5	3	11	1	-4	·	·
Cc1ccc2nc(SC(C(=O)Nc3ccc(F)cc3)c3ccccc3)[nH]c2c1 (stereo not drawn)	-119	-5	-4	24*	6	454*	-2
Cc1ccccc1N(CC(=O)N/N=C/c1ccc(F)cc1)C(=O)c1ccccc1	-158	0	-12	30*	8	46*	2
CC1=C(C)/C(=N\OS(=O)(=O)c2ccc(C)cc2)C=CC1=O	-262	0	-7	50*	2	0	54*
Cc1cccn2cc(-c3ccc(NC(=O)Cc4ccccc4)cc3)nc12	-213	4	-73	39*	17*	6	11
Cc1oc(-c2cc(F)ccc2F)nc1CN1CCCN(C(=O)c2ccco2)CC1	5	0	4	-1	-1	·	·
CCN(c1ccccc1)S(=O)(=O)c1c(C)noc1C	-3	6	-1	0	3	·	·
O=C(Nc1cccc(S(=O)(=O)C(F)F)c1)c1ccc(S(=O)(=O)N2CCCCC2)cc1	4	-1	0	-1	0	·	·

Screening results deposited in PubChem by The Scripps Research Institute Molecular Screening Center.
